Our source for the outcome and AC50 values is PubChem BioAssay (EPA / NIEHS).

Assay [1] deals with human Peroxisome Proliferator-activated Receptor alpha (PPARa), PPARA (gene 5465) (UniProt Q07869). The experiment in a line: ATG_PPARa_TRANS: Attagene TRANS-FACTORIAL HepG2 Assay for human Peroxisome Proliferator-activated Receptor alpha (PPARa) (AID 2283001). The essentials:
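Reporter transcripts from GAL4-UAS units in transfected HepG2 were quantified 24 h after dosing. Detection used reverse transcription, PCR, fluorescent primer extension and capillary electrophoresis, with DMSO as baseline.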

Assay [2] deals with human Peroxisome Proliferator-activated Receptor delta (PPARd), PPARD (gene 5467) (UniProt Q03181). The assay can be described thus: ATG_PPARd_TRANS: Attagene TRANS-FACTORIAL HepG2 Assay for human Peroxisome Proliferator-activated Receptor delta (PPARd) (AID 2283002). In short, it runs like this:
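Transient HepG2 transfection (multiple GAL4-UAS RTUs, chimeric receptor-Gal4); 24 h dosing; total RNA → oligo(dT) RT → PCR → 6-FAM primer extension → HpaI cut → CE. Positive direction vs DMSO.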

Read-out in assay [3]: Intercellular Adhesion Molecule 1 (ICAM1), ICAM1 (gene 3383)
The assay can be described thus: BSK_3C_ICAM1: BioMAP Diversity Plus: 3C Assay for Intercellular Adhesion Molecule 1 (ICAM1) Biomarker Activity (AID 2283003; active = hit-call score of the fitted dose curve at least 0.9, where 1 is the maximum; inactive = score below 0.9). Conditions: primary human endothelial cells (HUVEC); actives raise or lower the signal. In short, it runs like this:
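Primary human umbilical vein endothelial cells in the BioMAP 3C system were exposed to chemicals for 24 h, then ICAM-1 was quantified by ELISA. Activity was fitted bidirectionally against the DMSO negative control baseline.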

A short description of assay [4]: BSK_3C_Proliferation: Cell Proliferation Assessment in the BioMAP Diversity Plus: 3C Assay (AID 2283006; active = hit-call score of the fitted dose curve at least 0.9, where 1 is the maximum; inactive = score below 0.9;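 as to AC50: potency may reflect either rise or fall in cell number versus DMSO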). Conditions: primary human endothelial cells (HUVEC). The essentials:
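Human umbilical vein endothelial cells were grown sub-confluent and exposed to chemical for 48 h, then fixed with 10% TCA and stained with 0.1% sulforhodamine B; absorbance at 560 nm gave relative cell number, fitted bidirectionally against DMSO baseline.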

In assay [5] the target is Nuclear receptor subfamily 1 group I member 2 (Homo sapiens) (UniProt O75469). The experiment in a line: ATG_PXR_TRANS: Attagene TRANS-FACTORIAL HepG2 Assay for human Pregnane X Receptor (PXR) (AID 2283008). The essentials: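 HepG2 cells transiently transfected with GAL4-UAS reporter units and PXR-Gal4 chimera, exposed 24 h. Reporter mRNA quantified by RT-PCR, fluorescent labelling, HpaI digestion and capillary electrophoresis; gain of signal vs DMSO.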
Sequence of Nuclear receptor subfamily 1 group I member 2 (Homo sapiens) (O75469 whole entry, looked up, the tested form may be a part): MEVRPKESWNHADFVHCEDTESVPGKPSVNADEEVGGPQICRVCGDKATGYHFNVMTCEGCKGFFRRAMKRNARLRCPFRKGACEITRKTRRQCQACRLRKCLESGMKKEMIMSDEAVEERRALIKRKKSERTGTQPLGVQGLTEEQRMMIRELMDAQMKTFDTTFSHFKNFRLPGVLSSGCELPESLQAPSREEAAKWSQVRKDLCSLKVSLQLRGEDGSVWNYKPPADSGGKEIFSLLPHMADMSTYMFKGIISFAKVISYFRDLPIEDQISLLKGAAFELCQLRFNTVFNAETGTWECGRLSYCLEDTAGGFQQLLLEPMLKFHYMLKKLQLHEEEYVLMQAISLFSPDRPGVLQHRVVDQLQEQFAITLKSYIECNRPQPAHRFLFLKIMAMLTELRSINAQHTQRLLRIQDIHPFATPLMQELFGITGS

The target of assay [6] is Retinoic acid receptor RXR-alpha (Homo sapiens) (UniProt P19793). The experiment in a line: ATG_RXRa_TRANS: Attagene TRANS-FACTORIAL HepG2 Assay for human Retinoid X Receptor alpha (RXRa) (AID 2283012). In short, it runs like this: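 HepG2 cells transiently transfected with multiplexed GAL4-UAS reporter units and chimeric NR-GAL4 fusions, dosed 24 h. Reporter mRNA measured by RT-PCR, FAM labelling, HpaI digestion and capillary electrophoresis; gain-of-signal fitted relative to DMSO baseline.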
Sequence of Retinoic acid receptor RXR-alpha (Homo sapiens) (P19793 whole entry, looked up, the tested form may be a part): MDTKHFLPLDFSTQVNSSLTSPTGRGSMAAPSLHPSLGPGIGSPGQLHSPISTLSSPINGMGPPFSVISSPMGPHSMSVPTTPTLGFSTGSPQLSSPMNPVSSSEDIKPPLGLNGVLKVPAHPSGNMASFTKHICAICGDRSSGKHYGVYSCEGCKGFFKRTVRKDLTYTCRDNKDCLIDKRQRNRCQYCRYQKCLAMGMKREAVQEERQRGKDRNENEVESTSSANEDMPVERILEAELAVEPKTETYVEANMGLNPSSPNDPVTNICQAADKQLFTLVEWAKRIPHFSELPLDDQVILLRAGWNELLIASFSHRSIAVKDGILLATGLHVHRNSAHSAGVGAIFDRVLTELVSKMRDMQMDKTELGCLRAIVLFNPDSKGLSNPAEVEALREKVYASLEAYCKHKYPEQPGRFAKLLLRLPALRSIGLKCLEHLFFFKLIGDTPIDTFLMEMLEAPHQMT

Assay [7] addresses human Retinoid X Receptor beta (RXRb), RXRB (gene 6257) (UniProt P28702). The assay can be described thus: ATG_RXRb_TRANS: Attagene TRANS-FACTORIAL HepG2 Assay for human Retinoid X Receptor beta (RXRb) (AID 2283013). The essentials:
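HepG2 cells transiently transfected with multiplexed reporter units driven by GAL4-UAS and exogenous chimeric NR-Gal4 proteins; treated 24 h. Reporter mRNA measured by RT-PCR, 6-FAM labelling and capillary electrophoresis; gain-of-signal fitted versus DMSO baseline.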

Assay [8] deals with human Thyroid Receptor alpha (THRa1), THRA (gene 7067) (UniProt P10827). The assay can be described thus: ATG_THRa1_TRANS: Attagene TRANS-FACTORIAL HepG2 Assay for human Thyroid Receptor alpha (THRa1) (AID 2283014). In short, it runs like this: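 First, HepG2 cells receive multiple GAL4-UAS reporter units and the chimeric receptor. They are then dosed for 24 h, after which RNA is reverse-transcribed, amplified, labelled, HpaI-cut and sized by capillary electrophoresis; gain relative to DMSO is scored.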
Sequence of human Thyroid Receptor alpha (THRa1), THRA (gene 7067) (P10827 whole entry, looked up, the tested form may be a part): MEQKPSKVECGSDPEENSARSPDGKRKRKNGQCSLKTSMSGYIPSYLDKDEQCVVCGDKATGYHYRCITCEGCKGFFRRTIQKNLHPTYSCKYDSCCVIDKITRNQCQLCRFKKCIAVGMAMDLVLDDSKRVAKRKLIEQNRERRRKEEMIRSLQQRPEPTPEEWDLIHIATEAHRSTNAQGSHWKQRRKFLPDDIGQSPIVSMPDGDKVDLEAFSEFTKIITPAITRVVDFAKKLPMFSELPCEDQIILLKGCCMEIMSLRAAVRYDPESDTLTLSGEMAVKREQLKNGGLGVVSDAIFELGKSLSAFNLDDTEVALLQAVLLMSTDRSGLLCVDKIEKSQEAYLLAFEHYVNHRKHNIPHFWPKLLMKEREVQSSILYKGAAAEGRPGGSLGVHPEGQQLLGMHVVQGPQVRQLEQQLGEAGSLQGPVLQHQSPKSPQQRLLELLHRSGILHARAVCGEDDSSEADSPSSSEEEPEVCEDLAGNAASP

Read-out in assay [9]: E-selectin (Homo sapiens) (UniProt P16581)
The assay can be described thus: BSK_3C_Eselectin: BioMAP Diversity Plus: 3C Assay for Eselectin Biomarker Activity (AID 2283015; active = hit-call score of the fitted dose curve at least 0.9, where 1 is the maximum; inactive = score below 0.9;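 as to outcome: cell surface E-selectin protein quantified by ELISA 24 h after dosing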). Particulars: primary human endothelial cells (HUVEC); actives raise or lower the signal. In short, it runs like this:
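Human vascular endothelium from umbilical vein is exposed to test chemicals for 24 h. E-selectin levels are read by ELISA and compared with DMSO controls.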

Read-out in assay [10]: Interleukin-1 alpha (IL1a), IL1A (gene 3552)
The assay can be described thus: BSK_BE3C_IL1a: BioMAP Diversity Plus: BE3C Assay for Interleukin-1 alpha (IL1a) Biomarker Activity (AID 2283016; active = hit-call score of the fitted dose curve at least 0.9, where 1 is the maximum; inactive = score below 0.9). Conditions: primary human bronchial epithelial cells; actives raise or lower the signal. In short, it runs like this: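 Human primary bronchial epithelial cells (BE3C system) were dosed with compound and IL-1a measured by ELISA 24 h later. Activity was fitted bidirectionally against DMSO baseline; cytotoxicity was tracked in parallel cultures by SRB total-protein staining.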

Read-out in assay [11]: Monocyte Chemoattractant Protein-1 (MCP1), CCL2 (gene 6347)
The experiment in a line: BSK_3C_MCP1: BioMAP Diversity Plus: 3C Assay for Monocyte Chemoattractant Protein-1 (MCP1) Biomarker Activity (AID 2283017; active = hit-call score of the fitted dose curve at least 0.9, where 1 is the maximum; inactive = score below 0.9). Conditions: primary human endothelial cells (HUVEC); actives raise or lower the signal. The essentials: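 Endothelial cells from human umbilical vein are dosed with chemical, cultured 24 h, then assayed for MCP-1 by ELISA; both increases and decreases are modelled against DMSO controls.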

Read-out in assay [12]: Monocyte Chemoattractant Protein-1 (MCP1), CCL2 (gene 6347)
The assay can be described thus: BSK_4H_MCP1: BioMAP Diversity Plus: 4H Assay for Monocyte Chemoattractant Protein-1 (MCP1) Biomarker Activity (AID 2283018; active = hit-call score of the fitted dose curve at least 0.9, where 1 is the maximum; inactive = score below 0.9). Conditions: primary human endothelial cells (HUVEC); actives raise or lower the signal. The essentials:
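Human umbilical vein endothelial cells (4H system) dosed with chemical; MCP-1 measured by ELISA 24 h after dosing. Bidirectional curve fitting against DMSO negative control as baseline; parallel SRB total-protein staining tracks overt cytotoxicity.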

Read-out in assay [13]: Human Leukocyte Antigen - DR isotype (HLADR), HLA-DRA (gene 3122)
The assay can be described thus: BSK_3C_HLADR: BioMAP Diversity Plus: 3C Assay for Human Leukocyte Antigen - DR isotype (HLADR) Biomarker Activity (AID 2283019; active = hit-call score of the fitted dose curve at least 0.9, where 1 is the maximum; inactive = score below 0.9;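 as to outcome: ELISA of cell-surface HLA-DR on HUVEC 24 h after dosing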). Conditions: primary human endothelial cells (HUVEC); actives raise or lower the signal. The essentials: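 Endothelial cells from human umbilical vein are treated with test chemical; after 24 h, HLA-DR levels are measured by ELISA. Data are fitted in both directions using DMSO as the baseline.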

Read-out in assay [14]: Interleukin-8 (IL8), CXCL8 (gene 3576)
The experiment in a line: BSK_3C_IL8: BioMAP Diversity Plus: 3C Assay for Interleukin-8 (IL8) Biomarker Activity (AID 2283020; active = hit-call score of the fitted dose curve at least 0.9, where 1 is the maximum; inactive = score below 0.9). Conditions: primary human endothelial cells (HUVEC); actives raise or lower the signal. In short, it runs like this:
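Primary human umbilical vein endothelial cells (3C system) were exposed to test chemical for 24 h, then IL-8 was quantified by ELISA. Responses were fitted bidirectionally against DMSO vehicle as baseline.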

Read-out in assay [15]: Monokine induced gamma interferon (MIG), CXCL9 (gene 4283)
The assay can be described thus: BSK_3C_MIG: BioMAP Diversity Plus: 3C Assay for Monokine induced gamma interferon (MIG) Biomarker Activity (AID 2283021; active = hit-call score of the fitted dose curve at least 0.9, where 1 is the maximum; inactive = score below 0.9). Particulars: primary human endothelial cells (HUVEC); actives raise or lower the signal. In short, it runs like this:
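Primary human umbilical vein endothelial cells in the 3C system were exposed to chemical for 24 h, after which MIG was quantified by ELISA. Activity was fitted bidirectionally against DMSO as negative control and baseline.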

Assay [16] concerns the target human RAR-related Orphan Receptor beta (RORb), RORB (gene 6096) (UniProt Q92753). The assay can be described thus: ATG_RORb_TRANS: Attagene TRANS-FACTORIAL HepG2 Assay for human RAR-related Orphan Receptor beta (RORb) (AID 2283010). The essentials:
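HepG2 cells were transiently transfected with multiplexed GAL4-UAS reporter units expressing chimeric nuclear receptor–GAL4 proteins, then dosed for 24 h. Reporter mRNA was quantified by RT-PCR with fluorescent labelling and capillary electrophoresis; gain of signal was fitted relative to DMSO.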

The target of assay [17] is human RAR-related Orphan Receptor gamma (RORg), RORC (gene 6097) (UniProt P51449). The experiment in a line: ATG_RORg_TRANS: Attagene TRANS-FACTORIAL HepG2 Assay for human RAR-related Orphan Receptor gamma (RORg) (AID 2283011). In short, it runs like this:
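Activity is scored as increase in GAL4-UAS reporter mRNA over DMSO, detected by fluorescent RT-PCR and capillary electrophoresis in HepG2 cells transiently expressing a RORg-Gal4 chimera, 24 h after dosing.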

Assay [18] has as its target Retinoic acid receptor alpha (Homo sapiens) (UniProt P10276). The assay can be described thus: ATG_RARa_TRANS: Attagene TRANS-FACTORIAL HepG2 Assay for human Retinoic Acid Receptor alpha (RARa) (AID 2283005). The essentials: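 Reporter transcripts, measured by RT-PCR with fluorescent labeling and capillary electrophoresis after 24 h dosing, reflect activity of an exogenous human RARa–GAL4 fusion in transiently transfected HepG2. Fitted for increase relative to DMSO.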

The target of assay [19] is human Retinoic Acid Receptor gamma (RARg), RARG (gene 5916) (UniProt P13631). The experiment in a line: ATG_RARg_TRANS: Attagene TRANS-FACTORIAL HepG2 Assay for human Retinoic Acid Receptor gamma (RARg) (AID 2283009). In short, it runs like this: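 HepG2 cells transiently transfected with multiplexed reporter units expressing chimeric RARg-GAL4 and GAL4-UAS-driven reporters; 24 h compound exposure. Reporter mRNA quantified by RT-PCR with fluorescent labelling and capillary electrophoresis; gain-of-signal fitted relative to DMSO baseline.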

Results filed as inconclusive are left out. Active and inactive are the calls of the source. The calls were made as follows, unless noted: active = hit-call score of the fitted dose curve at least 0.9, where 1 is the maximum; inconclusive = response in the unintended direction; inactive = score below 0.9.

Sequence of E-selectin (Homo sapiens) (P16581 whole entry, looked up): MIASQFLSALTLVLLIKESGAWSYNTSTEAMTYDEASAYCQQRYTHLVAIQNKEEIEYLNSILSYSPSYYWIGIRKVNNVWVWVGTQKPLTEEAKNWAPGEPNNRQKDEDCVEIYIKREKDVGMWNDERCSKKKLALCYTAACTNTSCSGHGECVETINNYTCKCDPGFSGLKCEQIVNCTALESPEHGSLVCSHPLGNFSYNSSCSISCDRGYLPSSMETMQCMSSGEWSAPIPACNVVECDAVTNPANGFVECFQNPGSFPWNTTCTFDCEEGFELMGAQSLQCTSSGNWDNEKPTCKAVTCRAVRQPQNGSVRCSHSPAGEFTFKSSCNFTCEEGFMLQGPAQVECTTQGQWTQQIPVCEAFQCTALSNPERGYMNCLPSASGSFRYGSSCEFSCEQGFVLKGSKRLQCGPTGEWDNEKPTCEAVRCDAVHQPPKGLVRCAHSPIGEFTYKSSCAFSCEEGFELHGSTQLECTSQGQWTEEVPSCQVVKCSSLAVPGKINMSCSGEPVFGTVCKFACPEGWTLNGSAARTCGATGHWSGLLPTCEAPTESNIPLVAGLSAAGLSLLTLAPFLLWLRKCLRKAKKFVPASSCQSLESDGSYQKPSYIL
Sequence of human Peroxisome Proliferator-activated Receptor alpha (PPARa), PPARA (gene 5465) (Q07869 whole entry, looked up, the tested form may be a part): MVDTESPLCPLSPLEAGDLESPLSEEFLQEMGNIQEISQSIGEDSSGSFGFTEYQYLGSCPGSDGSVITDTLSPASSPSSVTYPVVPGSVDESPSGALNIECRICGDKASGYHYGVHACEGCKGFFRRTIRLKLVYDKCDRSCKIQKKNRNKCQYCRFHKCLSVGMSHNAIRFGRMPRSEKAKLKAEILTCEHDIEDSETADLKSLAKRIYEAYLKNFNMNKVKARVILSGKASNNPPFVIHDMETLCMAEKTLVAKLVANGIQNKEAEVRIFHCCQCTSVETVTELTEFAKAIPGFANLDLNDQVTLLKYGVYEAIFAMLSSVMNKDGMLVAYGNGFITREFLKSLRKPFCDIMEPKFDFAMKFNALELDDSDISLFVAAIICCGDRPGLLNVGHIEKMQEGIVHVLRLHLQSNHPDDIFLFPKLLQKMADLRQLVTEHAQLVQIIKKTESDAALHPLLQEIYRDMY
Sequence of human Retinoid X Receptor beta (RXRb), RXRB (gene 6257) (P28702 whole entry, looked up, the tested form may be a part): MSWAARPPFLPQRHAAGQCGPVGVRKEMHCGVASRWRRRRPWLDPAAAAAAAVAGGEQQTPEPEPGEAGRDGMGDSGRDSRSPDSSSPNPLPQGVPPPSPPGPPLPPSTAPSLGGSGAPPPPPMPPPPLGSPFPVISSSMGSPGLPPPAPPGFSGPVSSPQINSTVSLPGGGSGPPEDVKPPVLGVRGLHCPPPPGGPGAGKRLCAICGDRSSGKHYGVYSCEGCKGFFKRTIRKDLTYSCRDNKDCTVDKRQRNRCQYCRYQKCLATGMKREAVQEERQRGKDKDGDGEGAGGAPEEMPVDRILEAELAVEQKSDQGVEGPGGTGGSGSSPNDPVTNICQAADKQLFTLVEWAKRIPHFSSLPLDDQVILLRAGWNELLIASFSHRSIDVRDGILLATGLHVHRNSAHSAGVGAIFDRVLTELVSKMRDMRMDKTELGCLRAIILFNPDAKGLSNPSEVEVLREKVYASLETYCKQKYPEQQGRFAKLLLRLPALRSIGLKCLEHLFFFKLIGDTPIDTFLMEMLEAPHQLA
Sequence of human Peroxisome Proliferator-activated Receptor delta (PPARd), PPARD (gene 5467) (Q03181 whole entry, looked up, the tested form may be a part): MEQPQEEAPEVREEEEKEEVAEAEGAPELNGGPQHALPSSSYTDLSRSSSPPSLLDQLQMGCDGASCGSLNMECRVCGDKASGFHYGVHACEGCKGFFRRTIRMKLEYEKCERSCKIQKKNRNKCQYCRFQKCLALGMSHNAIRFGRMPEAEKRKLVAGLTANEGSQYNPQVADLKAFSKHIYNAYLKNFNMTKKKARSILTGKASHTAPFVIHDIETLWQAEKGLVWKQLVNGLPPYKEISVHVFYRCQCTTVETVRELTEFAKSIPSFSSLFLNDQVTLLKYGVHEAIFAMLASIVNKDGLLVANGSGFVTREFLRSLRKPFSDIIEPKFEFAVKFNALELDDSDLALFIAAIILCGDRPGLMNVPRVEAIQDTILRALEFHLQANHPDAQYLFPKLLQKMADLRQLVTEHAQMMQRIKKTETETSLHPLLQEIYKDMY
Sequence of human RAR-related Orphan Receptor gamma (RORg), RORC (gene 6097) (P51449 whole entry, looked up, the tested form may be a part): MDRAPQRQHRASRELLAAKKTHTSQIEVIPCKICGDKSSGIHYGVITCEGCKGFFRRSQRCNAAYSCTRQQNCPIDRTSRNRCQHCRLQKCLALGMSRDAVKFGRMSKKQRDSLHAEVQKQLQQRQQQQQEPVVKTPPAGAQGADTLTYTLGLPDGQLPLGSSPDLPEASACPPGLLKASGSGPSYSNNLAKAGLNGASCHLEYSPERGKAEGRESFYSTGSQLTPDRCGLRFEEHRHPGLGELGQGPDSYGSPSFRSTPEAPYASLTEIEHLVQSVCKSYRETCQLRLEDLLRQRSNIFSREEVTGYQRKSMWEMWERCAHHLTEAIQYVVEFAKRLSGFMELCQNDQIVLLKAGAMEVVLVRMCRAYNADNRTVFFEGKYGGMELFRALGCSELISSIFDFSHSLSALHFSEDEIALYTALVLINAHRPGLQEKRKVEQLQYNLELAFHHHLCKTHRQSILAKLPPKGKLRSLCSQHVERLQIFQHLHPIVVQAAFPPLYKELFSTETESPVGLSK
Sequence of human RAR-related Orphan Receptor beta (RORb), RORB (gene 6096) (Q92753 whole entry, looked up, the tested form may be a part): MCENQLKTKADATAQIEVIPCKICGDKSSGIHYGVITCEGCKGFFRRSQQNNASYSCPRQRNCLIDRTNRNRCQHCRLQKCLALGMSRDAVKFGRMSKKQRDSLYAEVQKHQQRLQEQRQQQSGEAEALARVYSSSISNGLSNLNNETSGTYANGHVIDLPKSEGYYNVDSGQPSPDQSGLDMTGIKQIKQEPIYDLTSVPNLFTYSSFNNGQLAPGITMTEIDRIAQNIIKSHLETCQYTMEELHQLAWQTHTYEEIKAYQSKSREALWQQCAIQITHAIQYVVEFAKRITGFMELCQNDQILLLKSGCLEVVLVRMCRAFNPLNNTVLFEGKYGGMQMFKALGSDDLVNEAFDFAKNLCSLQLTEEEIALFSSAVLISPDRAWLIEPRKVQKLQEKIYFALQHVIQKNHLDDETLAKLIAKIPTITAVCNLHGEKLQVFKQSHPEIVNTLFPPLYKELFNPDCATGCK
Sequence of Retinoic acid receptor alpha (Homo sapiens) (P10276 whole entry, looked up, the tested form may be a part): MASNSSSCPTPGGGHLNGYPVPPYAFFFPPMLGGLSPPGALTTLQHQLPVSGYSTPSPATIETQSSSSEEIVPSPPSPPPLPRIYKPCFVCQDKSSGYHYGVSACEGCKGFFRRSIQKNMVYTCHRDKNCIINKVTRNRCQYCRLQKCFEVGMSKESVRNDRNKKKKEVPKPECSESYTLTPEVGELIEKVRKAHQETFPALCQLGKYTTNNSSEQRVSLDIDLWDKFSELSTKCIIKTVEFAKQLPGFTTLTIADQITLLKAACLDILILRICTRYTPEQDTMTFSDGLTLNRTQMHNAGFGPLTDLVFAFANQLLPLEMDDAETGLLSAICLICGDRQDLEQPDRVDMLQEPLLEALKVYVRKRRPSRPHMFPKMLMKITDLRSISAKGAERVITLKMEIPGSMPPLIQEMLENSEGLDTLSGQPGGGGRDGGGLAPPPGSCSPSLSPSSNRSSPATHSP

In general, AC50 refers to the midpoint of the concentration-response curve, whichever way the signal moves. `CCCCCc1ccc(N)cc1`: the molecule was classed as inactive in assay [1], in assay [2], in [3], in assay [5], in assay [6] and in [7]. Further, the outcome in [8], in assay [9], in assay [10], in assay [11], in assay [12] and in assay [14] was inactive. Besides, the result in assay [15] was inactive. In addition, the AC50 in [4] is 6.3 µM (active); in assay [13] it was 14.5 µM (active).
In the case of `COCC(C)OCC(C)OCC(C)O` (stereo not given), the call in assay [1], in assay [2], in assay [4], in assay [5], in [7] and in assay [8] was inactive. Moreover, the outcome in assay [9], in assay [10], in assay [11], in assay [12], in assay [13] and in [14] was inactive.
With `COc1cc(C(=O)NC2CCN(C)CC2)ccc1Nc1ncc2c(n1)N(C1CCCC1)CC(F)(F)C(=O)N2C`, the outcome in assay [1], in assay [5], in assay [16], in [17], in assay [6] and in assay [7] was inactive. For the same molecule, the outcome in assay [8] was inactive. Moreover, the AC50 was 3.45 µM (active) in assay [2]; 3.69 µM (active) in assay [4]; 17.2 µM (active) in [9]; 10.2 µM (active) in assay [10]; 12 µM (active) in [11]; 5.15 µM (active) in assay [12]. Besides, the AC50 is 4.47 µM (active) in [13] and 7.74 µM (active) in [14].
Take `CCCCCCCCCCCCO`: the molecule was called inactive in assay [1], in [2], in [18], in assay [5], in [19] and in [16]. The outcome in [17], in assay [6], in assay [7] and in [8] was inactive. The AC50 in [3] is 36.2 µM (active); in assay [4], 30.2 µM (active); in assay [9], 31 µM (active); in assay [10] it was 19.8 µM (active); in assay [11], 31 µM (active); in [12], 31.9 µM (active). In addition, the AC50 in assay [13] is 31.3 µM (active); in assay [14], 36 µM (active).
